# According to the OligoGym collection:
# Molecular target: TDRD10
# Assay: pooled miR-30 sensor sort-seq; sequence = guide strand
# Conditions: shRNA
# Also: reference of the scale not given here.
row,Sequence,sensor-assay potency score (higher = more potent)
1,TTTGTGGACATCAAGAGGGTTG,-0.333
2,AAGTCGTCGCTGTCTAGGCTGC,-0.771
3,TTTTGTGGACATCAAGAGGGTT,-0.194
4,TCCAACACTCCATTCTTCCCAA,-0.74
5,TTCACGAACAGTTTTCGCTTGT,0.41
6,AAGATTGCCAACATACACCTCT,0.896
7,TAGAAGGTACAGAATTTCCTCC,0.0428
8,ATGAACATGACCACAGCCCAGG,-1.56
9,TTTGCTTGTATTCACGAACAGT,-0.914
10,TTCCTCCTTAGAAATATCCAGT,-0.848
11,TTCTCCATTATCCAGAATCTGT,-1.03
12,TTTAGGATGTGCAACGCCGAGT,-0.733

# Molecular target: TDRD7
# Assay: as above
# Conditions: shRNA
row,Sequence,sensor-assay potency score (higher = more potent)
1,TGACTTGTCACATATAGCCTTC,-0.332
2,ATAGTCAACATAGCATACCTTT,-1.08
3,TAGTGTAGGGAAACCTAGCTGT,-0.0859
4,TAAATTATCACTCATTTCCTTA,-0.487
5,TATCGTACAGAACAACAAGTGG,-0.96
6,TTCAATGACTGTCTGCACCAGT,0.309
7,TAGAAGGTCACTGAGCTTGTTC,-0.0033
8,TTTCCTTTGTCTCTTAACGGTG,-1.32
9,TAGATTGTGGAAGATCTGCTAA,-0.00415
10,TTTCTTGTAGAAACCGAGGTGG,0.248
11,TTAACCACAGCACTGCATCTGG,-0.0871
12,TTAGTTACTTTGACATTTGTGT,0.2

# Molecular target: TDRKH
# Assay: as above
# Conditions: shRNA
row,Sequence,sensor-assay potency score (higher = more potent)
1,TTGTAGGTAAAGGTGCTGCTAC,-0.223
2,ATGTCCTTCAACATGTCTGGGA,-0.897
3,TTGTGTACTAATTCTAGCCCAA,0.0219
4,TTGATAGTAGTAATGTCCCTTC,-0.374
5,TTTAATATTGGCTCCTTGCCGG,-0.28
6,TTATAAGTCTTGATAGTAGTAA,-0.315
7,TATAAGTAGATCTTTGGCCAAG,-1.04
8,TTGGTCTCAGTGAGCAACGTGC,-0.522
9,ATCTTCTGAAACTTTCTCCAGT,-0.507
10,TTAATATTGGCTCCTTGCCGGC,-1.54
11,TCTGTGTCCACATCAATCCGAG,-0.281
12,TTTTCTTCTATGTCTTCAGGAA,0.0327
